Shown is part of a subset that was picked to be rich in hits.
Tg IFNy HTS = blocks Toxoplasma gondii growth in the presence of IFN-gamma; Toxoplasma gondii growth in IFN-gamma-treated host cells; active compounds read low; activity change, negative = inhibition, % (no concentration beside the values); 69,000 tested, 3.8% active; in the data active = activity change below about -70%, passing the limit was not always enough;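 note: host cells are HeLa cells infected with Toxoplasma gondii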
The depositor's hits bear a star; ! = not confirmed by another sample.

What do the screens show for `CCC(c1ccc(F)cc1)n1cc(C(=O)Nc2ccc3c(c2)N(C)C(=O)CO3)nn1` (stereo not given)?
Tg IFNy HTS: -50.0

How did Oc1ccc(-c2nc3cc(O)cc(Br)c3o2)cc1 do in these assays?
Tg IFNy HTS: 79.2

How did Cc1ccc(S(=O)(=O)NCC2(c3ccccc3F)CCOCC2)s1 do in these assays?
Tg IFNy HTS: 4.4

What do the screens show for `CCOC(=O)c1sc2sc(-c3ccn[nH]3)c(C)c2c1C`?
Tg IFNy HTS: -109.6*

Results for Cn1c(=O)n(C)c2cc(NC(=O)CSc3ncc(C#N)c(N)n3)ccc21 ?
Tg IFNy HTS: 50.2

Results for CCO[C@@H]1CCN(S(=O)(=O)N(C)C)[C@@H]2CCO[C@H]21 ?
Tg IFNy HTS: -82.5*

How did c1ccc(CSc2nnnn2-c2ccc3c(c2)OCO3)nc1 do in these assays?
Tg IFNy HTS: 25.7

Results for Fc1ccc(CSc2nc(Nc3ccc(F)c(F)c3)c3ccccc3n2)cc1 ?
Tg IFNy HTS: -80.5*

What do the screens show for `c1coc(CN2CCC(NCC3CCN(C4CCCC4)CC3)CC2)c1`?
Tg IFNy HTS: -0.2

Results for CC(C)CN1C(=O)N(C)C2(CCN(CC(C)Cc3ccc4c(c3)OCO4)CC2)C1=O (stereo not given) ?
Tg IFNy HTS: -2.2

Results for CCCCc1ncc(-c2nccn2CCN(C)C)[nH]1 ?
Tg IFNy HTS: -42.9

What do the screens show for `COc1ccc(NS(=O)(=O)c2cc3c4c(c2)CCN4C(=O)CC3)cc1`?
Tg IFNy HTS: -15.3

Results for CCOC(=O)N1CCC2(CC1)OC(=O)C(C)=C2C(=O)NCc1cccc(Cl)c1 ?
Tg IFNy HTS: 135.2

How did O=C(NC1CCC1)[C@H]1C[C@@H]2CN(C(=O)Nc3ccc(Cl)cc3)C[C@H]1O2 do in these assays?
Tg IFNy HTS: -7.3

How did CC(=O)NCC(=O)NC1CC2(CCN(c3ccccc3)CC2)c2ccccc21 (stereo not given) do in these assays?
Tg IFNy HTS: -9.7

Results for Cc1ccc(NC(=O)c2nnn(Cc3nc(-c4cccc(Cl)c4)oc3C)c2C)cc1F ?
Tg IFNy HTS: 76.7

What do the screens show for `Cc1nc(-c2ccccc2)[nH]c(=O)c1CC(=O)N1CCN(c2nccs2)CC1`?
Tg IFNy HTS: -6.0

What do the screens show for `Cc1ccc(C)c(-c2coc(-c3ccc(NC(=O)c4sccc4C)cc3)n2)c1`?
Tg IFNy HTS: 16.7

What do the screens show for `O=C(O)Cc1csc(-c2ccccn2)n1`?
Tg IFNy HTS: 70.9

Results for Cc1onc(C(=O)N2CCCC2Cc2c(C(N)=O)sc3ccccc23)c1Cn1cccn1 (stereo not given) ?
Tg IFNy HTS: 11.4

Results for COCCN1C(=O)CCc2cc(NS(=O)(=O)c3ccc(F)cc3)ccc21 ?
Tg IFNy HTS: 24.2

Results for Cc1ccc(-c2nc(Cn3ccn4nc(-c5ccc(Cl)cc5)cc4c3=O)c(C)o2)c(C)c1 ?
Tg IFNy HTS: 54.3

What do the screens show for `Cc1[nH]c2c(C(=O)NCC3(O)CCCNCC3)cccc2c1C` (stereo not given)?
Tg IFNy HTS: 0.3

How did Cc1cccc(-c2nc(Cn3nnc(C(=O)NCc4ccc(C(F)(F)F)cc4)c3C)c(C)o2)c1 do in these assays?
Tg IFNy HTS: 7.7

Results for COc1cc2c(cc1OC)-c1nnc(C)n1C(C)(C)C2 ?
Tg IFNy HTS: 2.5

How did c1ccc(CN2CCOCC2c2nccc(N3CCCC3)n2)cc1 (stereo not given) do in these assays?
Tg IFNy HTS: -0.1

How did O=C(NCCC1=CCCCC1)c1nc(Nc2ccccc2)c2ccccc2n1 do in these assays?
Tg IFNy HTS: -76.4*

Results for CC(C)Nc1ccc2c(c1)C1(CCOCC1)C(=O)N2c1ccsc1 ?
Tg IFNy HTS: -1.9

What do the screens show for `Cc1cccc(S(=O)(=O)N2CCc3c(CNc4ncccn4)nn(C)c3C2)c1`?
Tg IFNy HTS: 2.4

How did COC(=O)c1cn(C(C)C)cc(C(=O)N2CCOC(c3ccc(F)cc3)C2)c1=O (stereo not given) do in these assays?
Tg IFNy HTS: 5.5

How did Cc1ccccc1-c1ccc([C@@H]2[C@@H](CO)N3CCCCN(S(=O)(=O)Cc4ccccc4)C[C@H]23)cc1 do in these assays?
Tg IFNy HTS: -59.9

How did CC(C)C[C@@H](C=O)NC(=O)[C@H](CC(C)C)NC(=O)[C@H](CC(C)C)NC(=O)OCc1ccccc1 do in these assays?
Tg IFNy HTS: -81.5*

How did COc1ccc(CN2CCc3nc(SCc4nc(-c5ccccc5)oc4C)[nH]c(=O)c3C2)cc1 do in these assays?
Tg IFNy HTS: -14.6

What do the screens show for `CCC(CN1CCOCC1)NC(=O)Cc1coc2cc(C)cc(C)c12` (stereo not given)?
Tg IFNy HTS: -81.9*

How did COCC(=O)N(Cc1cc2cccc(C)c2nc1Cl)C1CCCCC1 do in these assays?
Tg IFNy HTS: -49.0

What do the screens show for `C[C@H](Oc1cc(-c2cnn(C3CCNCC3)c2)cnc1N)c1c(Cl)ccc(F)c1Cl`?
Tg IFNy HTS: 2.7

Results for COc1ccccc1OCc1cc(C(=O)N[C@@H]2c3ccccc3C[C@@H]2O)n[nH]1 ?
Tg IFNy HTS: -4.3

What do the screens show for `Cn1cc(CN2CCc3ncnc(-c4cccc(F)c4)c3CC2)cn1`?
Tg IFNy HTS: -6.2

What do the screens show for `COc1ccc2c(c1)NC1(CCN(S(=O)(=O)c3ccc(NC(C)=O)cc3)CC1)c1cccn1-2`?
Tg IFNy HTS: -26.6

Results for S=C(NCCc1ccccn1)NC1CC2CCC1C2 (stereo not given) ?
Tg IFNy HTS: 62.5

How did Cc1ccc(NC(=O)CN2C(=O)CCc3cc(S(=O)(=O)N4CCC(C)CC4)ccc32)cc1N(C)C do in these assays?
Tg IFNy HTS: 149.0

How did CN(Cc1ccccn1)C(=O)C1=NOC2(CCN(S(=O)(=O)c3ccc(F)cc3)C2)C1 (stereo not given) do in these assays?
Tg IFNy HTS: -79.9*

Results for CN(CCc1ccccc1)C(=O)[C@@]12CNC[C@@H]1CN(S(C)(=O)=O)C2 ?
Tg IFNy HTS: 2.6

What do the screens show for `Cc1nc2ccccc2n1CC(C)C(=O)Nc1ccccc1CN1CCN(C)CC1` (stereo not given)?
Tg IFNy HTS: 7.4

How did c1ccc(-c2nc3c(c(N4CCOCC4)n2)C2(CCCCC2)Cc2ccccc2-3)cc1 do in these assays?
Tg IFNy HTS: 2.3

How did CCNc1ccnc(N2CCC(N(CC)CC)C2)n1 (stereo not given) do in these assays?
Tg IFNy HTS: 6.6

How did Cc1ccc(-c2nc(C)c(CCNC(=O)c3ccccc3)s2)cc1 do in these assays?
Tg IFNy HTS: inactive

What do the screens show for `COc1cccc(C(=O)NCCc2csc(-c3ccc(F)cc3)n2)c1`?
Tg IFNy HTS: -68.3

How did CCCOc1ccc2nc(NC(=O)OC)[nH]c2c1 do in these assays?
Tg IFNy HTS: -73.0*!

What do the screens show for `CCOC(=O)c1nc(NCCc2ccc(OCC)c(OCC)c2)c2ccccc2n1`?
Tg IFNy HTS: -2.2

What do the screens show for `Cc1occc1C(=O)N1CCC2(CC(Nc3cccc(C#N)n3)CO2)C1` (stereo not given)?
Tg IFNy HTS: -98.0*

Results for O=C(O)CSc1nc2ccccc2n1Cc1ccccc1 ?
Tg IFNy HTS: 13.1

Results for Cc1ccc(C(C)C)c(OCCNC(=O)Cn2nc(C)nc2C)c1 ?
Tg IFNy HTS: 1.5

How did Cc1ccc(C)c(CN2CCC(CNS(=O)(=O)c3ccc4[nH]c(=O)ccc4c3)CC2)c1 do in these assays?
Tg IFNy HTS: -49.6

What do the screens show for `Cn1ccnc1-c1nccn1Cc1ccccc1Cn1cccn1`?
Tg IFNy HTS: 0.1

How did COc1cc(CCC(=O)N2CCC3(CC2)Nc2ccccc2-n2cccc23)cc(OC)c1OC do in these assays?
Tg IFNy HTS: -20.5

What do the screens show for `CCOc1ccc(CC(=O)NCCc2sc(-c3cccc(F)c3)nc2C)cc1`?
Tg IFNy HTS: -44.2

Screens (PubChem BioAssay)
